Compounds without any hit were thinned out: in the full panel of roughly 79,000, 15% have a hit. Rule as the data show it: active = growth inhibition above about 70%; inactive = the rest.
What was measured:
[1] = NCI Yeast Anticancer Drug Screen. Data for the rad50 strain (AID 155);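 also: 0% = growth of vehicle-only cultures of the same strain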; conditions: S. cerevisiae rad50 strain growth inhibition, active compounds read high; at 50.0 µM unless noted
Outline: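 Vehicle-treated cultures provide the reference for the growth inhibition reported for compound-exposed, repair-deficient yeast.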

[2] = NCI Yeast Anticancer Drug Screen. Data for the mec2-1 strain (AID 157); conditions: S. cerevisiae mec2-1 strain, active compounds read high; at 50.0 µM unless noted
Outline: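 Cells of the genetically defined mec2-1 yeast strain are incubated with test compound. Inhibition of growth is calculated against vehicle-treated controls.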

[3] = NCI Yeast Anticancer Drug Screen. Data for the sgs1 mgt1 strain (AID 161);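 also: 0% = growth of cultures given vehicle only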; conditions: S. cerevisiae sgs1 mgt1 strain, active compounds read high; at 50.0 µM unless noted
Outline: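 Mutant yeast exposed to compound; growth scored against vehicle-only wells.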

[4] = NCI Yeast Anticancer Drug Screen. Data for the cln2 rad14 strain (AID 165);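 also: 0% = growth equal to vehicle treated cultures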; conditions: S. cerevisiae cln2 rad14 strain, active compounds read high; at 50.0 µM unless noted
Outline: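 The screen exposed genetically defined yeast (cln2 rad14) to test compounds and scored growth inhibition relative to vehicle-treated controls.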

[5] = NCI Yeast Anticancer Drug Screen. Data for the bub3 strain (AID 167); conditions: S. cerevisiae bub3 mutant strain, active compounds read high; at 50.0 µM unless noted
Outline: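 Mutant yeast screening strain plus compound; vehicle-treated cultures serve as the 0% inhibition reference.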

[6] = NCI Yeast Anticancer Drug Screen. Data for the mlh1 rad18 strain (AID 175); conditions: S. cerevisiae mlh1 rad18 strain growth inhibition, active compounds read high; at 50.0 µM unless noted
Outline: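 Compound-treated yeast growth, normalised to vehicle controls. Strain bears defined DNA repair mutations.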

Measured: growth inhibition

CCOC(=O)c1c(-c2ccc([N+](=O)[O-])cc2)c(C=O)n(-c2ccccc2)c1C
inactive: [1] 4.2% | [2] -5.45% | [3] -0.55% | [4] -21.8% | [5] 36.9% | [6] 6.7%

O=C1C(=O)c2ccccc2C(O)=C1CN1CCOCC1
inactive: [1] 31.6% | [2] 32.1% | [3] 14.4% | [4] 4.65% | [5] 28% | [6] 8.85%

COC(=O)c1ccc(N=NN(C)CN=[N+]=[N-])cc1
inactive: [1] 13.3% | [2] 19.7% | [3] 21.2% | [4] -21.3% | [5] 11.3% | [6] 3.15%

COc1ccc(C(NC(N)=O)c2cc3c(cc2OC(C)=O)OCO3)cc1 (stereo not given)
inactive: [1] -7.25% | [2] -1.95% | [3] -6.65% | [4] -9.05% | [5] 5.7% | [6] -0.4%

COc1ccc(C2NC3=C(CCCC3)N2)cc1
inactive: [1] 26.4% | [2] 4.45% | [3] -13.9% | [4] 8.3% | [5] -3.9% | [6] 32.9%

O=C1C(CN2CCCC2)CCCC1CN1CCCC1 (stereo not given)
inactive: [1] -3.2% | [2] -29.4% | [3] -40.1% | [4] 2.15% | [5] 7.3% | [6] -10.1%

S=C(c1ccccc1)c1cccc2ccccc12
inactive: [1] 57% | [2] 15.1% | [3] 58% | [4] 2.8% | [5] -3.55% | [6] 36.9%

COc1cc(C2c3cc4c(cc3OC(N3CCOCC3)C2C)OCO4)cc(OC)c1O (stereo not given)
inactive: [1] -17.1% | [2] -25.8% | [3] -23.3% | [4] -12.5% | [5] -8.95% | [6] -8%

OCC[P+](c1ccccc1)(c1ccccc1)c1ccccc1
inactive: [1] 17.6% | [2] 12.1% | [3] -6.2% | [4] 16.4% | [5] -6.05% | [6] -11.3%

NC(N)=N/N=C(/CC1OC(=O)c2ccccc21)c1ccc2ccccc2c1 (stereo not given)
inactive: [1] -3.2% | [2] -12.4% | [3] -2.65% | [4] 6.5% | [5] -16.1% | [6] -11.9%

CCOC(=O)CNC(=O)SCc1ccccc1
inactive: [1] -12.4% | [2] -6.2% | [3] -5.95% | [4] -8.1% | [5] -11.3% | [6] 1.45%

CC(=O)CCCCC(=O)Nc1ccc(CC(NC(=O)OC(C)(C)C)C(=O)NCC(=O)OCc2ccccc2)cc1 (stereo not given)
inactive: [1] -38.5% | [2] -4.5% | [3] -1.6% | [4] 8.85% | [5] 10% | [6] -12.1%

CCOC(=O)C1=C(C)O/C(=C/c2cccc(Cl)c2)C1=O
inactive: [1] 42% | [2] 35.2% | [3] 31.1% | [4] 45.9% | [5] 47% | [6] 56.1%

C=C(C)C(=NC(C)(C)C)Nc1ccc(C(=O)OCC)cc1
inactive: [1] -8.3% | [2] -5.6% | [3] -11.8% | [4] -21.2% | [5] -24.1% | [6] -45.6%

Cc1ccnc(NC(=O)CCc2ccccc2)c1
inactive: [1] -11.8% | [2] -16.8% | [3] -10.3% | [4] -31.7% | [5] -13.2% | [6] -5.85%

COc1cc(OCc2ccc3oc(=O)c(-c4ccccc4)nc3c2)cc(OC)c1OC
inactive: [1] 16.6% | [2] 1% | [3] 2.2% | [4] 7.75% | [5] 19.2% | [6] 9.25%

CC(=O)OC1c2ccccc2CCCCCCC12OCCO2 (stereo not given)
inactive: [1] -25.1% | [2] -36.4% | [3] -53.2% | [4] 1.8% | [5] -36.3% | [6] -7.25%

O=C(Nc1ccc2ccccc2c1)c1ccccc1Cl
inactive: [1] 1.65% | [2] -4.4% | [3] 21.9% | [4] -7.15% | [5] 17.1% | [6] 32.3%

CCC(SC(CC)(CC)C(=O)O)C(N)=O (stereo not given)
inactive: [1] -9.9% | [2] 0.05% | [3] -8.15% | [4] -23% | [5] -6% | [6] -8.1%

Cc1ccc(S(=O)(=O)OC2CCSCC2)cc1
inactive: [1] -5.25% | [2] -10.3% | [3] 7.7% | [4] -11.9% | [5] 7.05% | [6] -4.8%

Reference: PubChem BioAssay (NCI)
